From the supplement of paper PMC10105736
A number with no mark means an inactive call.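 The calls were made as follows: active = MAPPIT score above the 99th percentile of random reference set scores in the same batch; inactive = at or below it.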

Key:
Experiment in all cases: MAPPIT interaction score (arbitrary units); higher = stronger binary interaction signal, active = hit call of the paper
[1] = molecular target: RIC-3; conditions: MAPPIT configuration: N-C; pair source set: screen_3
[2] = molecular target: Sod3; conditions: MAPPIT configuration: N-C; pair source set: screen_4
[3] = molecular target: REPTOR-BP; conditions: MAPPIT configuration: N-N; pair source set: Curagen_high_conf
[4] = molecular target: ReepB; conditions: MAPPIT configuration: N-N
[5] = molecular target: RFeSP; conditions: MAPPIT configuration: N-N; pair source set: RRS
[6] = molecular target: Rbp1; conditions: MAPPIT configuration: N-N; pair source set: Finley_Y2H
[7] = molecular target: Pu; conditions: MAPPIT configuration: N-C; pair source set: screen_4
[8] = molecular target: RpL35A; conditions: MAPPIT configuration: N-N; pair source set: Finley_Y2H
[9] = molecular target: RpL37A; conditions: MAPPIT configuration: N-N; pair source set: Curagen_high_conf
[10] = molecular target: Rab26; conditions: MAPPIT configuration: N-N; pair source set: Lit-BS-16
[11] = molecular target: Rgk3; conditions: MAPPIT configuration: N-N; pair source set: Curagen_low_conf
[12] = molecular target: RPA2; conditions: MAPPIT configuration: N-N; pair source set: Finley_Y2H
[13] = molecular target: ScsbetaG; conditions: MAPPIT configuration: N-N; pair source set: Finley_Y2H
[14] = molecular target: RpL12; conditions: MAPPIT configuration: N-N; pair source set: Lit-BS-16
[15] = molecular target: Ptp61F; conditions: MAPPIT configuration: N-N; pair source set: Lit-BS-16
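Also: HEK293T cells with Epo stimulation, STAT-responsive firefly luciferase reporter, fold induction versus unstimulated cells divided by the larger fold induction of two negative controls lacking either bait or prey.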

B1: Nplp2 (protein)
chain: MAKLAICILVFALFALALSARVPREESNPAQEFLTKAQGDFNEFIEKLKALDAKKVEGLFKDGLNTVQEGLQKLNETFLQAPAAST
[1]
  MAPPIT interaction score: 0.0485
[2]
  MAPPIT interaction score: 2.23

B2: REPTOR (protein)
chain: MTENQLYPMSSEFFDTGSNSSSNTLKYDLYSLGSTVVGAALPTLTINTGYGSSSSNNNNTNNNNNNSSSHSSSSNCSTSTTNTCNVMLSTTAITIPRSSNHNQIHHHPYQQSDLQTPRHHPSPLHTLPSMTHQQNQLQQQQQQQHHNQQQQLQQSHLALGELSDFGLDALDAASLSPTLLQDVSLSAVSPLSTTLYNGNTSGAGSSNGIGSGSGGYFTPDMSHSLSLNVVSEQVLLQEATTPNELLYEMTPNSNAMWSDISSAIIHTKHEPFSLDDDYIFPNDKAEIQAADLSDLNGGDFLDVIGNIEDFLPQTAVTQSVNFLLSPQAQGQDALVAPPMELLQQQQQNHQQLQVGSLPQLQTLLTLSQQQQSNSSSTSPYEIYHSTPQKPQQQQLSASFSPGSQASQSPLTPPPPPHANRPQYQMVKSRNMQELIKKGFPMSSPPERSILSQSAALSPGGSSGFGSSASGNSTTTSNQTSGSAVRKSFGYQSAVENSQLSRLSSSAPTHLGLEHIWMRREPRQHLLSTGSLAEAESFSSLSTGSVLSPDGIDFSQDDEDDNSSENSDNYDDCSSDNGLSEDEDETRTSTPNHLSSSKGKERFFWQYNVQAKGPKGKRLVFQSKLEDPHVLNEVTDPVFSPTCSVRGIKVYKHSGKARKGDGNDLTPNARKLHNIGKELDKLSRTINDMTPVSELPFNVRPKSRKEKNKLASRACRLKKKAQHEANKIKLFGLEIEHSEFNVKAVEISYNPSIFVL
[3]
  MAPPIT interaction score: 0.721

B3: Pdf (protein)
chain: MARYTYLVALVLLAICCQWGYCGAMAMPDEERYVRKEYNRDLLDWFNNVGVGQFSPGQVATLCRYPLILENSLGPSVPIRKRNSELINSLLSLPKNMNDAGK
[4]; pair source set: Finley_Y2H
  MAPPIT interaction score: 2.66

B4: E(spl)m4-BFM (protein)
chain: MCQNKINTNNTMTIKSNKKLSYSVKKLLQKIFKQQQRVEEEQNLKNALKANSLESLESMENSRNADLESASICASLESCENEANERLSQSCEIEDYDFEQLPTVPVHFVRTAHGTFFWTAVSDLPADNDLVEPLYCSTSNAIAIPQDRWVQA
[5]
  MAPPIT interaction score: 0.268

B5: Rsf1 (protein)
chain: MGDQRGTRVYVGNLTDKVKKDDLEGEFTKYGKLNSVWIAFNPPGFAFVEFEHRDDAEKACDILNGSELLGSQLRVEISKGRPRQGRRGGPMDRGGRRGDFGRHSITSGGSGGGGFRQRGSSGSSSRHTERGYSSGRSGASSYNGREGGGSGFNRREVYGGGRDSSRYSSGSSASYGRTGGQSAGRFRSRSPVGNHRF
[6]
  MAPPIT interaction score: 0.372

B6: Pu (protein)
chain: MSFTRQLSEMSASELNDAIDDTNFPQAHILSRGRNNSVCSTSSTSGTSSLADRQQNQAEEATAIAGTPVEEVAPAPALVPLAGNQRPRLILKTNGSSPDSDGTQPKTPLTPRTSTTPGHEKCTFHHDLELDHKPPTREALLPDMARSYRLLLGGLGENPDRQGLIKTPERAAKAMLYFTKGYDQSLEDVLNGAVFDEDHDEMVVVKDIEMFSMCEHHLVPFYGKVSIGYLPCNKILGLSKLARIVEIFSRRLQVQERLTKQIAVAVTQAVQPAGVAVVVEGVHMCMVMRGVQKINSKTVTSTMLGVFRDDPKTREEFLNLVNSK
[7]
  MAPPIT interaction score: 5.06 (active)

B7: Archease (protein)
chain: MEVEFSRENFLLPEMKYEYLDHTADVQIHGWGSSLKEAFEQCGVAMFGYMTELDYVSVEQCFEIEAHGDDLESLLFHFLDELLFLFSAEPYLVCKKLEITKFDVENFEISCHCYGEPFELGKHPQGTEVKAITYSAMQIIQDVEASNYEVFVIIDI
[8]
  MAPPIT interaction score: -0.294

B8: wol (protein)
chain: MWTCLCQLCFYLLSTLAVAALSIAALVLYKTKPYPNIKRHKDEETFLDPHTIKTVTFPSLEDSPSLELSVIVPAYNEEQRLPSMLDECLAFLEQKSAGTPNFTYEVIVVSDGSQDATVSVALGYSKKHGAEKVRVLELIENRGKGGAVRMGMLSARGRNLLFADADGATKFPDYDKLEVALKQLAPEWRDDGIAIGSRAHLENDAIATRSFFRTILMHGFHFLVWLFAVRSIRDTQCGFKLFTRTTARKLFTSLHVERWAFDVELLYLAENLKLPMSEVAVRWTEIDGSKLTPFWSWLQMGRDLFMIWVRYLVGAWRIASIQKKEK
[4]; pair source set: Lit-BS-16
  MAPPIT interaction score: 0.541

B9: Cyp12a4 (protein)
chain: MLKVRSALSLIQSQKATLSLATQKRWQTNVATAEAREDSEWLQAKPFEQIPRLNMWALSMKMSMPGGKYKNMELMEMFEAMRQDYGDIFFMPGIMGNPPFLSTHNPQDFEVVFRNEGVWPNRPGNYTLLYHREEYRKDFYQGVMGVIPTQGKPWGDFRTVVNPVLMQPKNVRLYYKKMSQVNQEFVQRILELRDPDTLEAPDDFIDTINRWTLESVSVVALDKQLGLLKNSNKESEALKLFHYLDEFFIVSIDLEMKPSPWRYIKTPKLKRLMRALDGIQEVTLAYVDEAIERLDKEAKEGVVRPENEQSVLEKLLKVDRKVATVMAMDMLMAGVDTTSSTFTALLLCLAKNPEKQARLREEVMKVLPNKNSEFTEASMKNVPYLRACIKESQRLHPLIVGNARVLARDAVLSGYRVPAGTYVNIVPLNALTRDEYFPQASEFLPERWLRSPKDSESKCPANELKSTNPFVFLPFGFGPRMCVGKRIVEMELELGTARLIRNFNVEFNYPTENAFRSALINLPNIPLKFKFIDLPN
[9]
  MAPPIT interaction score: -0.0129

B10: Phb1 (protein)
chain: MAAQFFNRIGQMGLGVAVLGGVVNSALYNVEGGHRAVIFDRFTGIKENVVGEGTHFFIPWVQRPIIFDIRSQPRNVPVITGSKDLQNVNITLRILYRPIPDQLPKIYTILGQDYDERVLPSIAPEVLKAVVAQFDAGELITQREMVSQRVSQELTVRAKQFGFILDDISLTHLTFGREFTLAVEMKQVAQQEAEKARFVVEKAEQQKLASIISAEGDAEAAGLLAKSFGEAGDGLVELRRIEAAEDIAYQLSRSRGVAYLPSGQSTLLNLPSTIAQ
[10]
  MAPPIT interaction score: 0.345

B11: eEF1gamma (protein)
chain: MVKGTLYTYPENFRAYKALIAAQYSGAQVKVADNFKFGETNKSAEFLKKFPGGKVPAFETAEGQYLSESNAIAYLLANEQLRGGKCPFVQAQVQQWISFADNEIVPASCAWVFPLLGILPQQKNSTAKQEAEAVLQQLNQKLQDATFLAGERITLADIVVFSSLLHLYEYVLEPSVRSAFGNVNRWFVTILNQKQVQAVVKDYKLCEKALVFDPKKYAEFQAKTGAAKPQQQAQQQKQEKKPKEKKEAPKKAAEPAEELDAADEALAAEPKSKDPFDALPKGTFNFDDFKRVYSNEDEAKSIPYFFDKFDAENYSIWFGEYKYNEELSKVFMSCNLITGMFQRLDKMRKAAFASVCLFGEDGNSTISGIWVWRGQDLAFTLSPDWQIDYEVYDWKKLDAKSEETKKLVTQYFSWSGTDKDGRKFNQGKIFK
[11]
  MAPPIT interaction score: -0.0165

B12: Lip3 (protein)
chain: MTRGALKVTILLVGLGLVLAGSRPISDCGERIEDDGYPMERHEVVTSDNYILTMHRIPYSPKTGESSNRPVAFLMHGMLSSSSDWVLMGPERSLAYMLADAGYDVWMGNARGNTYSKAHKYWPTYWQIFWNFSWNEIGMYDVPAMIDYVLAKTGQQQVQYVGHSQGTTVYLVMVSERPEYNDKIKSAHLLGPAAYMGNMKSPLTRAFAPILGQPNAIVEVCGSMEFMPSNKFKQDLGIEMCQATSPYADMCANEIFLIGGYDTEQLDYELLEHIKATSPAGASVNQNLHFCQEYNSGKFRKFDYTALRNPYEYGSYFPPDYKLKNAKAPVLLYYGANDWMCDVSDVRKLRDELPNMALDYLVPFEKWAHLDFIWGTEARKYVYDEVLKQMQSYE
[12]
  MAPPIT interaction score: 0.346
[13]
  MAPPIT interaction score: 1.35

B13: Lap1 (protein)
chain: MPLLSKCFPCFKFKREEVIDKLDYSNTPLTDFPEVWQHERTLEELYLSTTRLQALPPQLFYCQGLRVLHVNSNNLESIPQAIGSLRQLQHLDLNRNLIVNVPEEIKSCKHLTHLDLSCNSLQRLPDAITSLISLQELLLNETYLEFLPANFGRLVNLRILELRLNNLMTLPKSMVRLINLQRLDIGGNEFTELPEVVGELKSLRELWIDFNQIRRVSANIGKLRDLQHFEANGNLLDTLPSELSNWRNVEVLSICSNSLEAFPFSVGMLKSLVTFKCESNGLTELPDSISYLEQLEELVLSHNKLIRLPSTIGMLRSLRFLFADDNQLRQLPDELCSCQQLSVLSVANNQLSALPQNIGNLSKMKVLNVVNNYINALPVSMLNLVNLTSMWLSDNQSQPLVPLQYLDASTKTQLTCFMLPQVTFKMNSIQAQQQAQEQYEFVYANQQQPHASPSRRICFAEEATILSNAKAQPAPNYPSFVAAPPTPTPDQMAGSVRLMRSPTPYPKELRQMSKYVRQAQAATSSANASEVREARVVTNGQIHCDSNNANQDVVDQATTSAIYGIAPETTHIYGVYQQPQQMAHPVPTQEYYGLPLVNYEAHYQQLYVEANTPLPTTHLNGDQDYELQPLQQQPMQQQALPTPRLEPPPYHIARVYTKKTPEDLNLYESMRQRKQQQQLQEQTIYQDALNSNSNFKTTAIGAQDVEESVDQLDYQNNISNNLEPNPEEEDQELDDTMSQHSLNSTATNNTSKASHKKSTWIFGVHKNPTVKQVTLKWENSIGFDIAELLNQVGIFVSSITPNTNAARLLNLNDKLLEIDGYDLTNANLSDAKRVLLNCGTVMNIMLSRK
[14]
  MAPPIT interaction score: -0.0144

B14: Cyp9f2 (protein)
chain: MLWEFFALFAIAAALFYRWASANNDFFKDRGIAYEKPVLYFGNMAGMFLRKRAMFDIVCDLYTKGGSKKFFGIFEQRQPLLMVRDPDLIKQITIKDFDHFINHRNVFATSSDDDPHDMSNLFGSSLFSMRDARWKDMRSTLSPAFTGSKMRQMFQLMNQVAKEAVDCLKQDDSRVQENELDMKDYCTRFTNDVIASTAFGLQVNSFKDRENTFYQMGKKLTTFTFLQSMKFMLFFALKGLNKILKVELFDRKSTQYFVRLVLDAMKYRQEHNIVRPDMINMLMEARGIIQTEKTKASAVREWSDRDIVAQCFVFFFAGFETSAVLMCFTAHELMENQDVQQRLYEEVQQVDQDLEGKELTYEAIMGMKYLDQVVNEVLRKWPAAIAVDRECNKDITFDVDGQKVEVKKGDVIWLPTCGFHRDPKYFENPMKFDPERFSDENKESIQPFTYFPFGLGQRNCIGSRFALLEAKAVIYYLLKDYRFAPAKKSCIPLELITSGFQLSPKGGFWIKLVQRN
[15]
  MAPPIT interaction score: -0.452
